Experimental data: PubChem BioAssay (NCATS)
Results filed as inconclusive are left out. Unmarked numbers belong to inactive results. The call rests on the fitted dose curve; in most records, active means well fitted inhibition curve with a large enough effect; inconclusive means small, poorly fitted or top-dose-only effect; inactive means flat fitted curve, though single readings scatter.

System: CP266
Assay: qHTS profiling for inhibitors of Plasmodium falciparum proliferation (AID 504749);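 further: 0% = DMSO vehicle and full inhibition = artemisinin control; nearly all actives have a fitted effect of over 60% in size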
Conditions: P. falciparum in erythrocytes, SYBR Green DNA, 72 h; series mostly up to 28.7 µM; activity, negative = inhibition: at the top concentration
Procedure, shortened: (§1)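 SYBR Green fluorescence (ex 485 nm, em 535 nm) reports parasite DNA after 72 h compound exposure of infected red cells at 0.3% parasitemia, 2.5% hematocrit; signal normalized to 0.29 uM artemisinin and vehicle wells.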

| SMILES | activity, negative = inhibition |
| --- | --- |
| COc1cc(S(C)=O)ccc1-c1nc2ncccc2[nH]1 (stereo not given) | 3.78% |
| CCOc1ccc(S(=O)(=O)O)c2cccnc12 | 1.18% |
| NC(=S)NS(=O)(=O)c1ccc(N)cc1 | 8.23% |
| C[C@]12CC[C@@H]3c4ccc(OC(=O)c5ccccc5)cc4CC[C@H]3[C@@H]1CC[C@@H]2O | 4.24% |
| CC(CCc1ccc(O)cc1)NCC(O)c1ccc(O)cc1 (stereo not given) | 0.346% |
| FC(F)(F)C(F)(F)C(F)(F)C(F)(F)C(F)(F)C(F)(F)F | -0.89% |
| CN(C)CCOc1ccc(/C(=C(/CCCl)c2ccccc2)c2ccccc2)cc1 | 7.31% |
| CNC(=O)OCc1cccc(COC(=O)NC)n1 | 0.815% |
| NCC[C@H](O)C(=O)N[C@@H]1C[C@H](N)[C@@H](O[C@H]2O[C@H](CN)[C@@H](O)[C@H](O)[C@H]2O)[C@H](O)[C@H]1O[C@H]1O[C@H](CO)[C@@H](O)[C@H](N)[C@H]1O | -6.56% |
| NC(N)=O | 0.603% |
| CC1CCCCN1CCCOC(=O)c1ccccc1 (stereo not given) | 0.141% |
| COC(=O)CCC[N+](C)(C)C | 5.77% |
| COC(=O)CC[C@H](N)C(=O)O | 0.361% |
| O=C(OCc1ccccc1)c1ccc(O)cc1 | 5.95% |
| CC(C)(CO)[C@@H](O)C(=O)NCCC(=O)NCCSSCCNC(=O)CCNC(=O)[C@H](O)C(C)(C)CO | 1.38% |
| COC(=O)c1ccccc1O | 4.19% |
| OC[C@H]1O[C@@](CO)(O[C@H]2O[C@H](CO)[C@@H](O)[C@H](O)[C@H]2O)[C@@H](O)[C@@H]1O | -0.914% |
| Nc1nccs1 | 0.339% |
| c1ccc2ccccc2c1 | 3.76% |
| O=S(=O)(O)CCCS(=O)(=O)O | -4.91% |

| SMILES | activity, negative = inhibition |
| --- | --- |
| O=C1c2ccccc2C(=O)c2c1ccc(O)c2O | 1.04% |
| O=C(NNCNNC(=O)c1ccncc1)c1ccncc1 | 17.3% |
| [O]=[Bi][O]C(=O)[O][Bi]=[O] | 0.491% |
| C=CCN1CCCC1CNC(=O)c1cc(S(N)(=O)=O)cc(OC)c1OC (stereo not given) | 10.3% |
| CC(C)[C@H](N)C(=O)OCC(CO)OCn1cnc2c(=O)[nH]c(N)nc21 (stereo not given in full) | -0.949% |
| CCCCCCCCCCCCCCCCCC(=O)OC[C@@H](O)[C@H]1OC[C@H](O)[C@H]1O | 2.18% |
| CC(=O)[C@H]1CC[C@H]2[C@@H]3C=CC4=CC(=O)CC[C@@]4(C)[C@H]3CC[C@]12C | -20.7% [at 12.8 µM] |
| CCCC(=O)O | -1.73% |
| CC1(C)S[C@@H]2[C@H](NC(=O)C3(N)CCCCC3)C(=O)N2[C@H]1C(=O)O | -21% |
| CCCCCCCCCCCC(=O)OCC(O)CO (stereo not given) | 14% |
| CCOc1ccc(NC(=S)Nc2ccc(OCC)cc2)cc1 | -0.624% |
| C[C@H](CCC(=O)O)[C@H]1CC[C@H]2[C@@H]3CC[C@@H]4C[C@H](O)CC[C@]4(C)[C@H]3C[C@H](O)[C@]12C | -18% |
| CC(C)(COP(=O)(O)OP(=O)(O)OC[C@H]1O[C@@H](n2cnc3c(N)ncnc32)[C@H](O)[C@@H]1OP(=O)(O)O)C(O)C(=O)NCCC(=O)NCCS (stereo not given in full) | 5.12% |
| O=C(CCCCCCCCCCCCC1CCCC1)Nc1ccc(S(=O)(=O)c2ccc(NC(=O)CCCCCCCCCCCCC3CCCC3)cc2)cc1 | 4.08% |
| Nc1nc(=O)n([C@@H]2CS[C@H](CO)O2)cc1F | -1.91% |
| O=C(O)CCC/C=C\C[C@@H]1[C@@H](/C=C/[C@@H](O)COc2cccc(C(F)(F)F)c2)[C@H](O)C[C@@H]1O | -1.09% |
| Cc1c(Cl)cccc1Nc1ncccc1C(=O)O | -0.2% |
| CC(C)=CCC/C(C)=C/CC/C(C)=C/CC/C=C(\C)CC/C=C(\C)CCC=C(C)C | -15.1% |
| CC(=O)Nc1ccc(OC(C)=O)cc1 | -2.3% |
| CC(=O)N[C@@H]1C(O[C@H]2O[C@H](C(=O)O)C(O)[C@H](O)[C@H]2O)[C@H](O)[C@@H](CO)O[C@H]1O[C@@H]1C(C(=O)O)O[C@@H](O[C@H]2[C@H](O)[C@@H](CO)OC(O)[C@@H]2NC(C)=O)[C@H](O)[C@H]1O (stereo not given in full) | -0.242% |

System: CP268
Assay: as above
Conditions: P. falciparum in erythrocytes, SYBR Green DNA, 72 h; series mostly up to 28.7 µM; activity, negative = inhibition: at the top concentration
Procedure, shortened: as §1

| SMILES | activity, negative = inhibition |
| --- | --- |
| COc1cc(S(C)=O)ccc1-c1nc2ncccc2[nH]1 (stereo not given) | 9.07% |
| CCOc1ccc(S(=O)(=O)O)c2cccnc12 | -0.895% |
| NC(=S)NS(=O)(=O)c1ccc(N)cc1 | -1.31% |
| C[C@]12CC[C@@H]3c4ccc(OC(=O)c5ccccc5)cc4CC[C@H]3[C@@H]1CC[C@@H]2O | 0.207% |
| CC(CCc1ccc(O)cc1)NCC(O)c1ccc(O)cc1 (stereo not given) | -0.638% |
| FC(F)(F)C(F)(F)C(F)(F)C(F)(F)C(F)(F)C(F)(F)F | -3.77% |
| CN(C)CCOc1ccc(/C(=C(/CCCl)c2ccccc2)c2ccccc2)cc1 | -4.71% |
| CNC(=O)OCc1cccc(COC(=O)NC)n1 | -0.581% |
| NCC[C@H](O)C(=O)N[C@@H]1C[C@H](N)[C@@H](O[C@H]2O[C@H](CN)[C@@H](O)[C@H](O)[C@H]2O)[C@H](O)[C@H]1O[C@H]1O[C@H](CO)[C@@H](O)[C@H](N)[C@H]1O | -4.69% |
| NC(N)=O | -1.49% |
| CC1CCCCN1CCCOC(=O)c1ccccc1 (stereo not given) | -10.4% |
| COC(=O)CCC[N+](C)(C)C | -1.34% |
| COC(=O)CC[C@H](N)C(=O)O | 1.62% |
| O=C(OCc1ccccc1)c1ccc(O)cc1 | -4.48% |
| CC(C)(CO)[C@@H](O)C(=O)NCCC(=O)NCCSSCCNC(=O)CCNC(=O)[C@H](O)C(C)(C)CO | -1.61% |
| COC(=O)c1ccccc1O | -12.1% |
| OC[C@H]1O[C@@](CO)(O[C@H]2O[C@H](CO)[C@@H](O)[C@H](O)[C@H]2O)[C@@H](O)[C@@H]1O | -2.55% |
| Nc1nccs1 | 0.664% |
| c1ccc2ccccc2c1 | -5.65% |
| O=S(=O)(O)CCCS(=O)(=O)O | 1.27% |

| SMILES | activity, negative = inhibition |
| --- | --- |
| O=C1c2ccccc2C(=O)c2c1ccc(O)c2O | 4.44% |
| O=C(NNCNNC(=O)c1ccncc1)c1ccncc1 | 3.15% |
| [O]=[Bi][O]C(=O)[O][Bi]=[O] | -2.87% |
| C=CCN1CCCC1CNC(=O)c1cc(S(N)(=O)=O)cc(OC)c1OC (stereo not given) | -6.21% |
| CC(C)[C@H](N)C(=O)OCC(CO)OCn1cnc2c(=O)[nH]c(N)nc21 (stereo not given in full) | -0.408% |
| CCCCCCCCCCCCCCCCCC(=O)OC[C@@H](O)[C@H]1OC[C@H](O)[C@H]1O | -9.14% |
| CC(=O)[C@H]1CC[C@H]2[C@@H]3C=CC4=CC(=O)CC[C@@]4(C)[C@H]3CC[C@]12C | 3.73% [at 12.8 µM] |
| CCCC(=O)O | -4.97% |
| CC1(C)S[C@@H]2[C@H](NC(=O)C3(N)CCCCC3)C(=O)N2[C@H]1C(=O)O | -0.876% |
| CCCCCCCCCCCC(=O)OCC(O)CO (stereo not given) | -6.44% |
| CCOc1ccc(NC(=S)Nc2ccc(OCC)cc2)cc1 | 1.03% |
| C[C@H](CCC(=O)O)[C@H]1CC[C@H]2[C@@H]3CC[C@@H]4C[C@H](O)CC[C@]4(C)[C@H]3C[C@H](O)[C@]12C | 2.93% |
| CC(C)(COP(=O)(O)OP(=O)(O)OC[C@H]1O[C@@H](n2cnc3c(N)ncnc32)[C@H](O)[C@@H]1OP(=O)(O)O)C(O)C(=O)NCCC(=O)NCCS (stereo not given in full) | -2.48% |
| O=C(CCCCCCCCCCCCC1CCCC1)Nc1ccc(S(=O)(=O)c2ccc(NC(=O)CCCCCCCCCCCCC3CCCC3)cc2)cc1 | 1.2% |
| Nc1nc(=O)n([C@@H]2CS[C@H](CO)O2)cc1F | -1.38% |
| O=C(O)CCC/C=C\C[C@@H]1[C@@H](/C=C/[C@@H](O)COc2cccc(C(F)(F)F)c2)[C@H](O)C[C@@H]1O | 0.199% |
| Cc1c(Cl)cccc1Nc1ncccc1C(=O)O | -1.83% |
| CC(C)=CCC/C(C)=C/CC/C(C)=C/CC/C=C(\C)CC/C=C(\C)CCC=C(C)C | 0.311% |
| CC(=O)Nc1ccc(OC(C)=O)cc1 | -8.86% |
| CC(=O)N[C@@H]1C(O[C@H]2O[C@H](C(=O)O)C(O)[C@H](O)[C@H]2O)[C@H](O)[C@@H](CO)O[C@H]1O[C@@H]1C(C(=O)O)O[C@@H](O[C@H]2[C@H](O)[C@@H](CO)OC(O)[C@@H]2NC(C)=O)[C@H](O)[C@H]1O (stereo not given in full) | 0.926% |
